From PubChem
FMDV antiviral: High Throughput Screening for Foot and Mouth Disease Virus Antivirals; Potency, µM (titrated, usually from 57.9 µM), hits mostly inhibitors; FMDV antiviral cell-based qHTS; actives 1.2% (n = 410,000); calls by dose curve; tested in HEK293T cells; also: read-out not given here; nearly all actives have a fitted effect of over 45% in size
Lassa entry inh: qHTS for Inhibitors of binding or entry into cells for Lassa Virus; AID 540256, 2011; Lassa virus pseudotype entry inhibition, cell reporter; actives 1.2% (n = 300,000); Potency, µM (titrated, usually from 37.9 µM), usual class: inhibitors; calls by dose curve; tested in HEK293 cells; also: nearly all actives have a fitted effect of over 50% in size
Giardia FBPA inh: qHTS Assay for Inhibitors of Fructose-1,6-bisphosphate Aldolase from Giardia Lamblia | Potency, µM (titrated, usually from 59.6 µM), hits mostly inhibitors | actives 0.71% (n = 290,000) | A8B2U2 | purified Giardia FBPA; also: nearly all actives have a fitted effect of over 55% in size
Target sequence (A8B2U2 whole entry, looked up): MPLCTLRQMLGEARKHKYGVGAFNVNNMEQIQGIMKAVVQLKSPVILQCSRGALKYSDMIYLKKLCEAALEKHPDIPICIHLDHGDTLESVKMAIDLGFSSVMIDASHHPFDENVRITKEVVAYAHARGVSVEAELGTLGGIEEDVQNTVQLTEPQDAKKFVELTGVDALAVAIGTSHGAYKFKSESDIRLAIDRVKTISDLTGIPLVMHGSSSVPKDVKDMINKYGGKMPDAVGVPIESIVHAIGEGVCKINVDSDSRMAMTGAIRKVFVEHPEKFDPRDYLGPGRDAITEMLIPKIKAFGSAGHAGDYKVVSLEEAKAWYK
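Giardia FBPA (40 nM reagent) was preincubated 10 min at RT with compound (up to 57.5 uM final), then substrate plus GAPDH/TPI/NAD/arsenate coupling system with diaphorase/resazurin was added; resorufin fluorescence (525/598 nm) was read after 20 min.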
HCV inhibitor: qHTS Assay for Inhibitors of Hepatitis C Virus (HCV); Huh7.5.1 HCVcc-Cre infection, luciferase reporter, 44 h; Potency, µM (highest dose often 41.8 µM), usual class: inhibitors; actives 3.4% (n = 340,000); AID 651820, 2012
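Reporter virus HCVcc-Cre (~0.5 moi) infects cells exposed to compound; seeding density 1,000 cells/well with 4 h settling beforehand. Luminescence, 15 sec read, taken 44 h post-infection following a 15 min RT substrate incubation.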
HCMV inh: qHTS Assay for inhibitors of the human cytomegalovirus (HCMV). HFF cells, HCMV-luciferase reporter, 72 h; hits give low values. activity change, negative = inhibition, % at 57.5 µM. actives 4.5% (n = 410,000). AID 1259415, 2018; in the data active = activity change below about -60%; inconclusive = no clear call, values can overlap the other calls; inactive = above about -39%
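Two compound doses tested in HFFs infected with HCMV-luciferase, MOI 1 PFU/cell, 72 h at 37C. Lysate luminescence read with OneGlo; data normalized against buffer-only and 10uM Salinomycin inhibitor controls.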
Marburg entry inh: qHTS for inhibitors of binding or entry into cells for Marburg Virus. Marburg virus pseudotyped entry inhibition, cell reporter. Potency, µM (highest dose often 37.8 µM), usual class: inhibitors. actives 1.8% (n = 300,000). AID 540276, 2011; calls by dose curve; tested in HEK293 cells
Each line names hits and unclear results; the compound was inactive in the other large screens; ! = a repeat was not active. An excerpt weighted towards active compounds, which were near 8.3% of everything screened. Unless noted, calls follow the shape of the dose curve; as a rule, active = well fitted curve in the direction sought with a large enough effect; inconclusive = small, poorly fitted or top-dose-only effect, or another doubt; inactive = no such curve, though single readings can be large; an effect the other way counts as inactive or inconclusive.

Cc1ccc(NC(=O)c2c(C)oc3nc(C)nc(N4CCCC4)c23)c(C)c1	Lassa entry inh inconclusive (no result: Giardia FBPA inh, HCV inhibitor, Marburg entry inh)
CCOC(=O)N1CCN(S(=O)(=O)c2ccc(C(=O)NNc3nc4ccc(Cl)cc4s3)cc2)CC1	FMDV antiviral inconclusive, Lassa entry inh inconclusive, HCV inhibitor 7.1µM, Marburg entry inh 18µM (no result: HCMV inh)
COc1ccc(NS(=O)(=O)c2cccc(NC(=O)NCCCl)c2)cc1	HCV inhibitor 7.9µM (no result: Lassa entry inh)
c1cnc(N2CCN(c3ncnc4c3oc3ccccc34)CC2)nc1	none (no result: FMDV antiviral, Lassa entry inh, HCV inhibitor, HCMV inh)
O=[N+]([O-])c1ccc(Sc2nnnn2-c2ccccc2)nc1	FMDV antiviral 22.4µM, Lassa entry inh inconclusive, HCV inhibitor inconclusive, HCMV inh -88.1, Marburg entry inh 12.6µM
CN1[C@@H]2CC[C@H]1CC(OC(=O)[C@@H](O)c1ccccc1)C2 (stereo partly drawn)	none (no result: FMDV antiviral, Lassa entry inh, HCV inhibitor, HCMV inh)
Cc1nn(C)cc1C(C)NC(=O)c1cc(COc2cccc3cnccc23)on1 (stereo not drawn)	FMDV antiviral 20µM, HCV inhibitor inconclusive, HCMV inh inconclusive, Marburg entry inh inconclusive (no result: Giardia FBPA inh)
Cc1c(CC(=O)N2CCCCC2)c(=O)oc2cc3occ(C(C)(C)C)c3cc12	none (no result: Giardia FBPA inh, HCV inhibitor)
CCN(CC)CCCNc1nc2ccccc2c2[nH]c3ccc(OC)cc3c12	Lassa entry inh inconclusive, HCV inhibitor inconclusive, HCMV inh -93.4, Marburg entry inh inconclusive (no result: Giardia FBPA inh)
COCCNC(=O)c1ccc2c(=O)n(CCc3ccccc3)c(SCC(=O)CC(=O)OC)nc2c1	none (no result: Giardia FBPA inh, HCV inhibitor, Marburg entry inh)
Cc1ccc(C(C(=O)NCc2ccco2)N(C(=O)CNC(=O)c2cccs2)c2c(C)cc(C)cc2C)cc1 (stereo not drawn)	Lassa entry inh inconclusive, HCV inhibitor inconclusive, HCMV inh -78, Marburg entry inh inconclusive
CCOc1cccc2sc(N(CCCN(C)C)C(=O)c3ccc(S(=O)(=O)N4CCc5ccccc5C4)cc3)nc12	HCMV inh -68 (no result: Lassa entry inh, Marburg entry inh)
O=C(O)CCCC(=O)OCCCc1cc2ccccc2c(=O)o1	none (no result: FMDV antiviral, Lassa entry inh, Giardia FBPA inh, HCV inhibitor, Marburg entry inh)
CC(/C=C1\SC(=O)N(CCCC(=O)O)C1=O)=C\c1ccccc1	FMDV antiviral 0.89µM, Lassa entry inh 0.79µM, HCMV inh -89, Marburg entry inh 0.5µM
C=CC[n+]1c(-c2ccc(Cl)cc2Cl)csc1Nc1ccc(NC(C)=O)cc1	Lassa entry inh 2.8µM, HCV inhibitor inconclusive, HCMV inh -94, Marburg entry inh 3.2µM
O=C(O)c1cc(O)c2c(c1)[C@H]([C@H]1c3cc(C(=O)O)cc(O)c3C(=O)c3c(O[C@@H]4O[C@H](CO)[C@@H](O)[C@H](O)[C@H]4O)cccc31)c1cccc(OC3O[C@H](CO)[C@@H](O)[C@H](O)[C@H]3O)c1C2=O (stereo partly drawn)	FMDV antiviral inconclusive, HCV inhibitor 0.35µM!, HCMV inh -101 (no result: Lassa entry inh, Giardia FBPA inh, Marburg entry inh)
CCc1ccc2nc(N(CCCN(C)C)C(=O)c3ccc(S(=O)(=O)N4CCc5ccccc5C4)cc3)sc2c1	HCV inhibitor inconclusive, HCMV inh -62, Marburg entry inh inconclusive (no result: Giardia FBPA inh)
Cc1cccc(CN2CCc3c(OCC(=O)N4CCCc5ccccc54)cccc3C2=O)c1	FMDV antiviral inconclusive, Lassa entry inh 4.47µM, HCV inhibitor inconclusive, Marburg entry inh inconclusive
CC(=O)OCCNc1nc(-c2ccccc2)nc2ccccc12	HCV inhibitor 10µM
COc1cccc([C@@H]2Oc3ccc(Br)cc3C(=O)[C@H]2OC(=O)NS(=O)(=O)c2ccc(C)cc2)c1	none (no result: FMDV antiviral, Lassa entry inh, HCV inhibitor, HCMV inh, Marburg entry inh)
Cc1ccc(S(=O)(=O)N2C[C@@H]3[C@H]4CC[C@H](C4)[C@@H]3[C@@H](C)[C@@H]2c2cn(Cc3ccccc3)c3ncccc23)cc1	HCMV inh inconclusive (no result: Lassa entry inh, Giardia FBPA inh, Marburg entry inh)
COc1ccc(C2C(C#N)=C(N)N(c3sc4c(c3C#N)CCCC4)C3=C2C(=O)CC(C)(C)C3)cc1OC (stereo not drawn)	Lassa entry inh inconclusive, HCV inhibitor inconclusive, Marburg entry inh inconclusive
C=CCCCN1C(=O)NC(c2ccccc2)C(C(=O)OC)=C1C (stereo not drawn)	none (no result: FMDV antiviral, Lassa entry inh, Giardia FBPA inh, HCV inhibitor, HCMV inh)
C=CCn1c(O)c(CN2CCOCC2)c(C)c(C#N)c1=O	Giardia FBPA inh 14.1µM (no result: HCMV inh)
O=C(Nc1nc2ccc(F)cc2s1)C1=COCCO1	FMDV antiviral inconclusive, Lassa entry inh 2.8µM, Marburg entry inh inconclusive (no result: Giardia FBPA inh)
COc1ccc(NC(=O)C2Cc3c(-c4ccc(NC(C)=O)cc4)ccnc3O2)cc1OC (stereo not drawn)	none (no result: Lassa entry inh, Giardia FBPA inh, HCV inhibitor, Marburg entry inh)
Cc1ccc(-n2c(SCc3cn4ccsc4n3)nc3ccccc3c2=O)cc1	Lassa entry inh inconclusive, HCV inhibitor 10µM, HCMV inh -65
CN(C)c1nnnn1-c1ccc(Cl)cc1Cl	none
CCOc1ccc(NC(=O)CC2C(=O)N(C)C(=S)N2CCCc2ccccc2)cc1 (stereo not drawn)	Lassa entry inh inconclusive, Marburg entry inh inconclusive
CCN(Cc1ccccc1)C(=O)c1[nH]c2ccc(OC)cc2c1C	none
O=Cc1ccc(N2Cc3ccccc3C2)cc1	Lassa entry inh inconclusive, Marburg entry inh 1.3µM
